PostGolgi ctrl: yeast control strain growth, post-Golgi counter-screen | efflux-deficient yeast background strain, growth absorbance A615, 16 h | inhibition, % at 10 µM | hit rate 5% among 98,000
CYP2C19 inhib: human CYP2C19 inhibition; P33261; CYP2C19 Supersomes, luciferin-H EGE luminescence, 30 min; inhibition, % at 5 µM; hit rate 21% among 96,000; AID 778;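 active = CYP2C19 inhibition above a set limit at 5 µM in the primary screen, cut at about 50% in these data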;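 also: plate controls were negative control wells for no effect and 2.5 mM tranylcypromine positive control for full effect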
Target sequence (P33261 whole entry, looked up): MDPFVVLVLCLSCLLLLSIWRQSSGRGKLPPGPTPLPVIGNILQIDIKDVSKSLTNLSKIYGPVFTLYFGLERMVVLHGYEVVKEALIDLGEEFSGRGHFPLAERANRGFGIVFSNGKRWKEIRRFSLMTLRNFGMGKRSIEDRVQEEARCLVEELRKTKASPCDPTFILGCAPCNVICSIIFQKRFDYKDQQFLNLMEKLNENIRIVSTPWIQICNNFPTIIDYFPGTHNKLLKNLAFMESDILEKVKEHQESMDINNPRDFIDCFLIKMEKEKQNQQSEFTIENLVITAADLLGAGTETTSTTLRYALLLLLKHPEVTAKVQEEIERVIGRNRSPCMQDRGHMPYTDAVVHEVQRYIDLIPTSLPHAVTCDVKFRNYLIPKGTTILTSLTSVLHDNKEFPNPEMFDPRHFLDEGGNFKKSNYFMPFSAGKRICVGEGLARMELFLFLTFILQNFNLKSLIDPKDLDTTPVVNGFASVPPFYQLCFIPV
CYP2C9 inh: inhibitors of human CYP2C9 | P11712 | CYP2C9 Supersomes, luciferin-H conversion, luminescence | inhibition, % at 5 µM | hit rate 20% among 96,000;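 active = blocking of liver enzyme CYP2C9 beyond about 50% at 5 µM, limit read from the data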
CYP2C9 act: CYP2C9 (human) activation | P11712 | recombinant CYP2C9, luciferin-H conversion, luminescence; stronger effect = higher value; factor 1 = untreated enzyme, 0 = blocked | activation factor at 5 µM | hit rate 1.4% among 96,000 | AID 1024;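 active = activation factor of 2 or more for CYP2C9 at a 5 µM dose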;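 also: 0 = sulfaphenazole-blocked wells and 1 = vehicle-only wells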
CYP2C19 act: activators of human cytochrome P450 2C19. activation factor at 5 µM. 96,000 tested, under 10 active. recombinant CYP2C19, luciferin-H EGE luminescence; stronger effect = higher value; 0 = fully inhibited enzyme, 1 = untreated enzyme. P33261;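 active = activation factor of at least 2 at 5 µM in the primary screen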;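 also: 0 = wells with 2.5 mM tranylcypromine and 1 = vehicle-only wells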
PostGolgi yeast: growth inhibition of a yeast mutant, post-Golgi transport screen. hit rate 0.9% among 98,000. inhibition, % at 10 µM. post-Golgi transport phenotypic cell assay;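 also: yeast cells grown in 1536-well plates; yeast grown about 18 h at 30C before absorbance read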
An asterisk follows results filed as active; nt = no result given. Most compounds without a hit are left out; they make up all but 32% or so of the library. Rule as the data show it, unless noted: active = inhibition above about 30%; inactive = the rest.

SMILES	PostGolgi ctrl	CYP2C19 inhib	CYP2C9 inh	CYP2C9 act	CYP2C19 act	PostGolgi yeast
Cc1ccc(S(=O)(=O)NCC(=O)N(CCc2ccccc2)CC(=O)NCc2ccco2)cc1	2	72*	53*	0.5	0.3	-2
Cc1onc(-c2ccccc2)c1C(=O)NCC1CCN(C(=O)c2c(-c3ccccc3)noc2C)CC1	-5	18	32	0.7	0.8	-2
CC1(C)CC(=O)C(C=NCCCn2ccnc2)=C(O)C1	2	48	8	0.9	0.5	14
NC(=O)NC(=O)CSc1nnc(-c2ccco2)n1Cc1ccccc1	-3	0	6	0.9	1	2
Cc1cccc(NC(=O)c2snc3c(=O)[nH]cnc23)c1	16	34	52*	0.5	0.7	-4
COc1ccc(C2CCCN2C(=O)c2cccs2)cc1 (configuration not stated)	4	33	27	0.7	0.7	-5
COc1ccc(-n2nnnc2-c2cccc(OC)c2)cc1	6	99*	85*	0.2	0	2
CCOC(=O)c1cccc(NC(=O)CCS(=O)(=O)c2cccs2)c1	2	72*	89*	0.1	0.3	-3
Cc1cc(N2CCN(S(=O)(=O)c3ccc(Cl)cc3)CC2)c2ccccc2n1	8	82*	40	0.6	0.2	0
Cc1ccccc1CN(c1ccc(C(=O)Nc2ccccc2C(=O)N2CCCC2)cc1)S(C)(=O)=O	3	99*	91*	0.1	0	-8
COCCn1c(SCC(=O)NC(=O)NC(C)(C)C)nc2ccccc21	4	57*	27	0.7	0.4	2
Nc1cc(N)nc(SCc2cc(=O)oc3cc4c(cc23)CCC4)n1	1	50*	-27	1.3	0.5	-6
COc1ccc(C(=O)CSc2nnc(Cn3cnc4ccccc43)o2)cc1	13	30	-10	1.1	0.7	-5
NC(=O)c1ccccc1NC(=O)/C=C/C(=O)O	-13	7	2	1	0.9	10
CCCC(=O)NC(=S)Nc1cccc(NC(=O)c2ccc(Cl)cc2Cl)c1	7	-19	-17	1.2	1.2	-7
COC(=O)C1=C(C)NC(=O)/C1=C\c1cc(C)n(-c2cccc(C)c2)c1C	13	79*	84*	0.2	0.2	5
CCCCSc1nnc2c(n1)OC(C(=O)c1ccccc1)Nc1ccccc1-2 (configuration not stated)	21	49	87*	0.1	0.5	8
COC(=O)CCC(=O)N1CCc2cc(S(=O)(=O)N3CCN(c4ccccc4Cl)CC3)ccc21	8	32	59*	0.4	0.7	-3
COc1cc(Cl)c(S(=O)(=O)NCCCN2CCOCC2)cc1Cl	-4	46	-90	1.9	0.5	-5
COC(=O)[C@@H](NC(=O)NC(C)CCc1ccccc1)C(C)C (some centres not stated)	4	15	2	1	0.9	-8
Cc1ccc(-n2nnnc2SCn2nnc3ccccc3c2=O)c(C)c1	20	30	-66	1.7	0.7	-2
CCOc1ccc(N(CC(=O)NC(C)CC)S(C)(=O)=O)cc1 (configuration not stated)	2	65*	30	0.7	0.4	13
Cc1cc(C)nc(N2CCCC(C(=O)NCCC3=CCCCC3)C2)n1 (configuration not stated)	0	73*	-60	1.6	0.3	9
CC(C)COc1ccc(C(=O)NCc2ccco2)cc1	5	18	22	0.8	0.8	-3
CCn1c2ccccc2c2nc3cc(S(=O)(=O)N4CCOCC4)ccc3nc21	28	22	85*	0.2	0.8	-1
SMILES	PostGolgi ctrl	CYP2C19 inhib	CYP2C9 inh	CYP2C9 act	CYP2C19 act	PostGolgi yeast
CC(=O)N(c1ccccc1)c1c(F)c(F)c(F)c(F)c1F	8	18	7	0.9	0.8	-4
Cc1cccc(-c2cc3nc4c(c(N5CCCC(O)C5)n3n2)CCC4)c1 (configuration not stated)	79*	87*	98*	0	0.1	-1
c1ccc2nc3c(nc2c1)c1ccccc1n3CCN1CCOCC1	-2	29	21	0.8	0.7	5
CCS(=O)(=O)c1ccc2c(c1)N(S(C)(=O)=O)CC(C(=O)NCc1ccccc1OC)O2 (configuration not stated)	-2	17	62*	0.4	0.8	9
C/C(=C\C(=O)C(F)(F)F)Nc1ccc(C(F)(F)F)cc1	4	4	2	1	1	2
Cc1ccc(C)c(S(=O)(=O)NC(CC(C)C)C(=O)O)c1 (configuration not stated)	9	8	11	0.9	0.9	3
COc1cc(NC(=S)NN2CCN(C)CC2)cc(OC)c1	14	3	10	0.9	1	6
Cn1c(=O)c2c(nc(NCCCO)n2C/C=C/c2ccccc2)n(C)c1=O	-4	90*	68*	0.3	0.1	9
O=C(NCc1ccncc1)Nc1ccccc1	4	54*	34	0.7	0.5	19
COCCn1c(SCC(=O)NC(=O)NCc2ccccc2)nc2ccccc21	8	50	-17	1.2	0.5	-2
CCn1c(=O)n(CC)c2cc(S(=O)(=O)N3CCCCC3)c(C)cc21	9	-2	29	0.7	1	26
CN1CC(=O)NC1=NC(=O)c1ccc(Cl)c(S(=O)(=O)N2CCCCCC2)c1	23	16	25	0.8	0.8	-6
N/C(Cc1cccs1)=N\OC(=O)COc1ccccc1Cl	4	24	16	0.8	0.8	0
COC(=O)C(Cc1ccccc1)NC(=O)CSc1nc(N)cc(=O)[nH]1 (configuration not stated)	2	1	8	0.9	1	4
c1ccc(C2=Nn3c(nnc3-c3cccnc3)SC2)cc1	10	27	-23	1.2	0.7	12
COCCNS(=O)(=O)c1ccc(-c2ccc(C)cc2)cc1	9	74*	93*	0.1	0.3	-3
Cc1ccc(N2CCN(/N=C/c3sccc3C)CC2)cc1	5	50	-179	2.8*	0.5	0
CC1CCCCN1CC(=O)Nc1sccc1C#N (configuration not stated)	6	41	31	0.7	0.6	5
Cc1cc2oc(=O)cc(CN3CCN(S(=O)(=O)c4ccc5c(c4)OCCO5)CC3)c2cc1C	26	58*	84*	0.2	0.4	3
Cn1c(Oc2ccc(Cl)cc2)c(C=O)c2ccccc21	9	58*	30	0.7	0.4	1
COC(=O)c1c(C(=O)OC)c(-c2ccc(Cl)c(Cl)c2)n2c1CCC2	36*	21	37	0.6	0.8	1
NC(=O)CCn1c(=O)oc2ccccc21	0	-15	-13	1.1	1.2	-9
O=C(NCc1ccncc1)c1cccc(F)c1	22	18	18	0.8	0.8	15
